This is an account of results in publication PMC11062922 (Nature Chemical Biology, 2023).

Structures are written as SMILES. Read-outs that look alike come from different tables or passages of the source.

Design in all cases: species or system human, MV4-11 + K-562 + COLO205 + SK-N-BE2 + OVCAR-8
One assay relates to ATM. As to conditions: read-out: apparent Kd, n = 1.
The test system of another assay is AURKA. As to conditions: read-out: apparent Kd, n = 1.
The subject of a further assay is BCR. Particulars: read-out: apparent Kd, n = 1.
The next assay concerns CAMKK2. As to conditions: read-out: apparent Kd, n = 1.
The test system of the next assay is CHEK1. Particulars: read-out: apparent Kd, n = 1.
Another assay relates to EPHA4. Particulars: read-out: apparent Kd, n = 1.
Another assay concerns EPHA5. Particulars: read-out: apparent Kd, n = 1.
Another assay deals with EPHB2. Particulars: read-out: apparent Kd, n = 1.
For a further assay, the system named is EPHB4. Particulars: read-out: apparent Kd, n = 1.
A further assay concerns PRKACB. Particulars: read-out: apparent Kd, n = 1.
In the next assay the test system is PRKAG2. As to conditions: read-out: apparent Kd, n = 1.
In a further assay the test system is TNK1. Particulars: read-out: apparent Kd, n = 1.
The test system of the next assay is TNK2. As to conditions: read-out: apparent Kd, n = 1.
The subject of another assay is CSNK1D. As to conditions: read-out: apparent Kd; compound concentrations:100 nM and 1000 nM (sheet 'Samples'); n = 1.
The test system of the next assay is MAPK10. As to conditions: read-out: apparent Kd, n = 1.
Another assay has as its system MARK3. Particulars: read-out: apparent Kd, n = 1.
The subject of a further assay is PRKACA. Particulars: read-out: apparent Kd, n = 1.
A further assay relates to CDK16. Particulars: read-out: apparent Kd; compound concentrations: 100 nM and 1000 nM (sheet 'Samples'), CATDS: 6.29330119004379E-3; n = 1.
For the next assay, the system named is MAPK9. Particulars: read-out: apparent Kd; compound concentrations: 100 nM and 1000 nM (sheet 'Samples'), CATDS: 7.8754696697006001E-3; n = 1.
In another assay the test system is STK4. As to conditions: read-out: apparent Kd; compound concentrations: 100 nM and 1000 nM (sheet 'Samples'), CATDS: 6.7227641521754398E-3; n = 1.
The mark [1] stands for this setting: compound concentrations:100 nM and 1000 nM (sheet 'Samples').

As for `Cl.Cl.NCC(C(=O)Nc1cc(Br)c(-c2ccnc3[nH]ccc23)s1)c1ccccc1.NCC(C(=O)Nc1cc(Br)c(-c2ccnc3[nH]ccc23)s1)c1ccccc1` (stereo not shown) [GSK1269851A], the potency estimated from few doses in the assay on ATM (setting [1]) was 275 nM; with AURKA (setting [1]) it was 768 nM; in the assay on BCR (setting [1]), 90.4 nM; in the assay with CAMKK2 (setting [1]) it was 1310 nM; with CHEK1 (setting [1]), 1700 nM; with EPHA4 (setting [1]), 510 nM. Moreover, the potency estimated from few doses with EPHA5 (setting [1]) was 74.9 nM; with EPHB2 (setting [1]), 94.9 nM; with EPHB4 (setting [1]), 54.6 nM; with PRKACB (setting [1]), 1920 nM; in the assay on PRKAG2 (setting [1]) it was 111 nM; with TNK1 (setting [1]) it was 62.7 nM. In addition, the potency estimated from few doses in the assay on TNK2 (setting [1]) is 46.6 nM.

On to `CC(C)N1CCC(n2cnc(-c3ccc(F)cc3)c2-c2ccnc(N)n2)CC1` [SB-223132], for which the potency estimated from few doses with AURKA (setting [1]) is 931 nM; in the assay on BCR (setting [1]) it was 660 nM; in the assay on CAMKK2 (setting [1]), 940 nM; in the assay with CHEK1 (setting [1]), 1740 nM; with CSNK1D it was 25.1 nM; in the assay on EPHA4 (setting [1]) it was 692 nM. Moreover, the potency estimated from few doses with EPHA5 (setting [1]) was 545 nM; with EPHB2 (setting [1]), 385 nM; in the assay on EPHB4 (setting [1]), 314 nM; in the assay with MAPK10 (setting [1]), 1330 nM; in the assay on MARK3 (setting [1]), 1770 nM; with PRKACA (setting [1]) it was 1710 nM. Moreover, the potency estimated from few doses in the assay on PRKAG2 (setting [1]) was 1040 nM; in the assay with TNK2 (setting [1]) it was 374 nM.

As for `CN1C[C@@H]2Cn3c(c(C4=C(c5cn(C)c6ccccc56)C(=O)NC4=O)c4ccccc43)C[C@H]2C1.Cl` [RO0320234-001], the potency estimated from few doses was 29.7 nM with ATM (setting [1]); 368 nM in the assay on AURKA (setting [1]); 57.1 nM in the assay with BCR (setting [1]); 1430 nM in the assay with CAMKK2 (setting [1]); 1280 nM with CHEK1 (setting [1]); 321 nM with EPHA4 (setting [1]). Moreover, the potency estimated from few doses was 207 nM in the assay on EPHA5 (setting [1]); 52.9 nM with EPHB2 (setting [1]); 15.9 nM with EPHB4 (setting [1]); 9.27 nM in the assay with TNK1 (setting [1]); 84.4 nM in the assay with TNK2 (setting [1]).

For `Clc1cc(Cl)cc(Nc2ccnc(Nc3cc(Cl)cc(Cl)c3)n2)c1` [GSK175726A], the potency estimated from few doses with ATM (compound concentrations: 100 nM and 1000 nM (sheet 'Samples'), CATDS: 2.7134606068091E-2) is 77.5 nM; in the assay with AURKA (compound concentrations: 100 nM and 1000 nM (sheet 'Samples'), CATDS: 1.16998692507499E-2), 470 nM; in the assay on BCR (compound concentrations: 100 nM and 1000 nM (sheet 'Samples'), CATDS: 1.5030836072921499E-2), 242 nM; in the assay on CAMKK2 (compound concentrations: 100 nM and 1000 nM (sheet 'Samples'), CATDS: 8.7749844490250094E-3), 1420 nM; in the assay on CHEK1 (compound concentrations: 100 nM and 1000 nM (sheet 'Samples'), CATDS: 9.2936135533363204E-3), 1080 nM; in the assay on EPHA4 (compound concentrations: 100 nM and 1000 nM (sheet 'Samples'), CATDS: 2.4571343446097599E-2), 91.5 nM. Besides, the potency estimated from few doses with EPHA5 (compound concentrations: 100 nM and 1000 nM (sheet 'Samples'), CATDS: 1.7966956970046102E-2) was 164 nM; in the assay with EPHB2 (compound concentrations: 100 nM and 1000 nM (sheet 'Samples'), CATDS: 1.9895433949459099E-2), 134 nM; with EPHB4 (compound concentrations: 100 nM and 1000 nM (sheet 'Samples'), CATDS: 2.29851767560591E-2) it was 103 nM; with PRKAG2 (compound concentrations: 100 nM and 1000 nM (sheet 'Samples'), CATDS: 2.5465407694982199E-2), 86.1 nM; in the assay with TNK1 (compound concentrations: 100 nM and 1000 nM (sheet 'Samples'), CATDS: 5.9656473094293803E-2), 24.9 nM; with TNK2 (compound concentrations: 100 nM and 1000 nM (sheet 'Samples'), CATDS: 2.7223225317324601E-2), 77.1 nM.

On to `NCCNS(=O)(=O)c1ccc(-c2ccnc3[nH]ccc23)cc1` [GSK977617A], for which the potency estimated from few doses is 295 nM in the assay with ATM (setting [1]); 244 nM in the assay with BCR (setting [1]); 1970 nM in the assay with CAMKK2 (setting [1]); 2250 nM with CHEK1 (setting [1]); 287 nM in the assay on EPHA4 (setting [1]); 267 nM in the assay with EPHA5 (setting [1]). Moreover, the potency estimated from few doses in the assay on EPHB2 (setting [1]) was 189 nM; with EPHB4 (setting [1]), 171 nM; in the assay on PRKACA (setting [1]) it was 361 nM; in the assay with PRKACB (setting [1]), 571 nM; in the assay on TNK1 (setting [1]) it was 181 nM; with TNK2 (setting [1]), 233 nM.

As for `COc1ccc(Nc2ncc(C#N)c(Nc3ccccc3C(N)=O)n2)cc1N1CCN(C)CC1.Cl` [GSK1558669A], the potency estimated from few doses in the assay with AURKA (compound concentrations: 100 nM and 1000 nM (sheet 'Samples'), CATDS: 3.9666626948294099E-2) is 12 nM; in the assay on BCR (compound concentrations: 100 nM and 1000 nM (sheet 'Samples'), CATDS: 1.27803345453226E-2) it was 96.9 nM; in the assay with CAMKK2 (compound concentrations: 100 nM and 1000 nM (sheet 'Samples'), CATDS: 6.1789819356504504E-3), 1430 nM; with CDK16 it was 1270 nM; with CHEK1 (compound concentrations: 100 nM and 1000 nM (sheet 'Samples'), CATDS: 1.1194862883684801E-2), 137 nM; in the assay on MAPK10 (compound concentrations: 100 nM and 1000 nM (sheet 'Samples'), CATDS: 6.8664179629566802E-3), 783 nM. The potency estimated from few doses in the assay with MAPK9 was 427 nM; in the assay with MARK3 (compound concentrations: 100 nM and 1000 nM (sheet 'Samples'), CATDS: 1.02819135302623E-2), 174 nM; in the assay with PRKAG2 (compound concentrations: 100 nM and 1000 nM (sheet 'Samples'), CATDS: 1.3647831185805001E-2), 82.8 nM; in the assay on STK4, 872 nM; in the assay on TNK1 (compound concentrations: 100 nM and 1000 nM (sheet 'Samples'), CATDS: 3.9834731570335402E-2) it was 11.9 nM.

On to `Cl.Nc1c(C(=O)c2cccc(C#CCN3CCCCC3)c2)cnn1-c1ccc(F)cc1` [RO1154461-001], for which the potency estimated from few doses with ATM (compound concentrations: 100 nM and 1000 nM (sheet 'Samples'), CATDS: 2.8189903331148802E-2) is 161 nM; in the assay with AURKA (compound concentrations: 100 nM and 1000 nM (sheet 'Samples'), CATDS: 1.31144942702613E-2), 784 nM; in the assay with BCR (compound concentrations: 100 nM and 1000 nM (sheet 'Samples'), CATDS: 1.8870015548456399E-2), 336 nM; in the assay on CAMKK2 (compound concentrations: 100 nM and 1000 nM (sheet 'Samples'), CATDS: 1.2329030932227101E-2) it was 934 nM; with CHEK1 (compound concentrations: 100 nM and 1000 nM (sheet 'Samples'), CATDS: 1.05759590598224E-2) it was 1550 nM; with EPHA4 (compound concentrations: 100 nM and 1000 nM (sheet 'Samples'), CATDS: 1.83423267934671E-2), 356 nM. Besides, the potency estimated from few doses is 260 nM in the assay with EPHA5 (compound concentrations: 100 nM and 1000 nM (sheet 'Samples'), CATDS: 2.15215497869925E-2); 156 nM in the assay with EPHB2 (compound concentrations: 100 nM and 1000 nM (sheet 'Samples'), CATDS: 2.8724117835498601E-2); 111 nM in the assay with EPHB4 (compound concentrations: 100 nM and 1000 nM (sheet 'Samples'), CATDS: 3.5435159362778398E-2); 2030 nM with MARK3 (compound concentrations: 100 nM and 1000 nM (sheet 'Samples'), CATDS: 9.8950713499473906E-3); 1440 nM in the assay on PRKACA (compound concentrations: 100 nM and 1000 nM (sheet 'Samples'), CATDS: 1.0779981289506101E-2); 1190 nM in the assay on PRKACB (compound concentrations: 100 nM and 1000 nM (sheet 'Samples'), CATDS: 1.14120731511483E-2). In addition, the potency estimated from few doses in the assay on TNK1 (compound concentrations: 100 nM and 1000 nM (sheet 'Samples'), CATDS: 4.5946833879509097E-2) is 75.5 nM; in the assay on TNK2 (compound concentrations: 100 nM and 1000 nM (sheet 'Samples'), CATDS: 5.6879237534392203E-2), 56.1 nM.

Take `Cc1cccc(-c2nc(Nc3ccncc3)c3sccc3n2)n1` [GW869641X]: the potency estimated from few doses in the assay on CSNK1D was 185 nM; in the assay on MAPK10 (setting [1]) it was 1140 nM.

`CCn1c(-c2nonc2N)nc2c(C#CC(C)(C)O)nc(OC[C@@H](N)c3ccccc3)cc21` [GSK938890A]: the potency estimated from few doses with PRKACA (compound concentrations: 100 nM and 1000 nM (sheet 'Samples'), CATDS: 0.21319960399835) was 22.6 nM; in the assay with PRKACB (compound concentrations: 100 nM and 1000 nM (sheet 'Samples'), CATDS: 0.177486762785802), 30.8 nM.
